# Measurements from PubChem BioAssay (NCATS).
# Inconclusive results are not listed. Activity calls are given as the source filed them. Calls follow the shape of the dose curve; as a rule, active = well fitted inhibition curve with a large enough effect; inconclusive = small, poorly fitted or top-dose-only effect; inactive = no such curve, though single readings can be large or run the other way.
# Target: Cytochrome P450 3A4 (Homo sapiens) (UniProt P08684)
# Assay: qHTS for inhibitors of CYP3A4 against the NCATS DSHEA and TCM libraries (AID 1919971);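 also: inhibition lowers luminescence from luciferin made by CYP3A4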
# Settings: recombinant CYP3A4 enzyme activity, luminescence qHTS; series mostly up to 34.1 µM
# How it was run: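 Substances were tested against enzyme with a pro-luciferin substrate; minus-enzyme wells served as background. After NADPH-initiated oxidation (30-45 min, RT), light was generated with P450-Glo reagent.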
# Cytochrome P450 3A4 (Homo sapiens), sequence (P08684 whole entry, looked up): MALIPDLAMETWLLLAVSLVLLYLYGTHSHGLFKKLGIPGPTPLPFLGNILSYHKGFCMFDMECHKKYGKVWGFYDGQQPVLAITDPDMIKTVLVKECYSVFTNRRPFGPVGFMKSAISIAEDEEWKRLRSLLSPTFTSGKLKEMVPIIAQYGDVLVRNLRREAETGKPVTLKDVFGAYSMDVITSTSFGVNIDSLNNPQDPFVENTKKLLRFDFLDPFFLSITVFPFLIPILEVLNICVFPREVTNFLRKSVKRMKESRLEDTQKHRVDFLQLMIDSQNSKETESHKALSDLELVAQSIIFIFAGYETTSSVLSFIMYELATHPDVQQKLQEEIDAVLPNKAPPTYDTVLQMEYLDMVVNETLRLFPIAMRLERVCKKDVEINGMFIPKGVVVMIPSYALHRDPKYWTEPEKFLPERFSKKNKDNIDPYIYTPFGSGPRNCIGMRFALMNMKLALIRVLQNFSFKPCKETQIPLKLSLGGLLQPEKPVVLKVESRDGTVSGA
row,Compound,outcome
1,CCCCCCCCCC(=O)O,inactive
2,O=C(O)CC(O)(CC(=O)O)C(=O)O,inactive
